# Measurements reported in ChEMBL document CHEMBL4513216, “Probing the Open Global Health Chemical Diversity Library for Multistage-Active Starting Points for Next-Generation Antimalarials” (ACS Infect Dis, 2020).
# In all, about 69,000 compounds went through this assay and about 8,600 (12%) showed an effect of 50% or more. What follows is part of a selection rich in strong results, with near analogues and random picks from the rest.
# Test system: Plasmodium berghei
# Assay: Screen against P. berghei liver stage (PbLuc), transformed with Luciferase, at 10uM
# Assay type: functional, HepG2
# Settings: tested at 10 uM
row,SMILES,INHIBITION [%]
1,Cc1noc(C)c1CN1CCc2c(CNc3nccs3)n[nH]c2C1,46.6
2,Cc1ccc(S(=O)(=O)NC[C@H]2OC[C@@H](NCc3ccccn3)[C@@H]2O)cc1,38.9
3,Cc1noc(CNC(=O)c2ccccc2-n2cc(CN)cn2)n1,20.8
4,O=C(NCc1ccc(F)cc1)N1CCN(CC(O)C2CC2)CC1 (stereo not drawn),30.8
5,CN(C)c1nc(NCCc2ccnn2C)ncc1F,42.3
6,Cc1cnn(CCC(=O)N(CC2CN(C)CCO2)c2nccs2)c1 (stereo not drawn),-31.6
7,CSCc1cc(F)ccc1CNCc1ncc[nH]1,63.3
8,O=C(NC1CCCC1)NC1CCc2[nH]c(=O)ccc2C1 (stereo not drawn),34.9
9,Cc1cnn(CC2CCCN2Cc2noc(-c3ccccc3)n2)c1 (stereo not drawn),23.5
10,NC(=O)[C@H]1CCCN(c2nccc(-c3ccncc3)n2)C1,10
11,Cc1ccc(CN2C[C@H]3OC(=O)N(Cc4ccccn4)[C@H]3C2)o1,22.9
12,CN(Cc1cc[nH]n1)C(=O)c1cccc(CCC(C)(C)O)c1,34.1
13,Cc1nc(C)n(CC2CCCN2CCc2cccs2)n1 (stereo not drawn),52
14,COCC(=O)N1CCC2(CC1)CC(N1CCN(C)CC1)CO2 (stereo not drawn),39.3
15,O=c1c(NCCOCCO)c(N2CCN(c3ccccc3)CC2)c1=O,6.34
16,O=C(c1ccncc1F)N1Cc2nc(COCC3CC3)oc2C1,55.7
17,OC(CN1CCN(Cc2cc(F)ccc2F)CC1)C1CC1 (stereo not drawn),-6.11
18,c1ccc(N2CCOC(Cc3cccnc3)C2)cc1 (stereo not drawn),-33.4
19,Cn1ncc2c(N3CC(N4CCCCC4)C3)nc(-c3ccncc3)nc21,22.6
20,Cc1nc[nH]c1CN1CCC2(CC1)CC(Nc1ncccn1)CO2 (stereo not drawn),27.6
21,O=C1COC2(CCN(S(=O)(=O)C3CC3)CC2)CN1c1ccsc1,3.25
22,COc1ccccc1OC1CN(C(=O)c2c(C)nc3ccc(C)cn23)C1,86.8

row,SMILES,INHIBITION [%]
1,Cn1c2c(c(=O)n1C)CN(C(=O)c1ccncc1F)CCC2,25.8
2,Cn1cc(S(=O)(=O)N2CCN(S(=O)(=O)c3ccc(Br)s3)CC2)cn1,43.2
3,CCC(=O)N1CC[C@@H]2[C@H](CC1)N(Cc1cccc(C)n1)CCS2(=O)=O,2.4
4,Cc1nc(CN2CCN(c3nc4c(s3)c(C)nn4C)CC2)cs1,73.9
5,CCC[C@H]1CN(Cc2ccc3c(c2)OCCO3)C[C@@H]1NC(=O)COC,37.6
6,O=C(CC1CC1)N1CC[C@@H]2[C@H](CC1)N(Cc1cccnc1)CCS2(=O)=O,-35
7,O[C@@H]1CN(c2noc(C3CC3)n2)CC[C@H]1c1ccc2ccccc2c1,51.2
8,CC(C)c1nccn1C1CCCN(C(=O)c2ccnc(N(C)C)c2)C1 (stereo not drawn),42.9
9,Cc1cc(C(=O)CN(Cc2cccnc2)CC2CCCO2)c(C)[nH]1 (stereo not drawn),10.7
10,COCCNC(=O)c1cnc(N(C)C)nc1C,14.2
11,CN1CCN(C[C@@H]2OC[C@H]3CN(Cc4ccsc4)CC[C@H]32)CC1,-13.3
12,Cc1n[nH]c2c1C(c1ccc3c(c1)OCO3)SCC(=O)N2 (stereo not drawn),9.32
13,Cc1nc(N)sc1C(=O)N[C@H]1CN(CCO)C[C@@H]1C1CC1,12
14,CN1CC(c2ccccc2)CC2(CCN(Cc3ncc[nH]3)CC2)C1 (stereo not drawn),49.9
15,CC(=O)N1CCCN(Cc2cc(F)cc(Br)c2)CC1,33.4
16,COc1cc(Cl)ccc1C(=O)NCC(=O)Nc1nccs1,-176
17,CC(C)c1nccn1Cc1cc(C(=O)NCC(F)(F)F)n[nH]1,94
18,Cc1ccc(CN2CCCn3nnc(COCCN(C)C)c3C2)s1,54.8
19,CCc1n[nH]c(C2CN(Cc3nnc(C4CC4)o3)CCO2)n1 (stereo not drawn),13.3
20,Cc1nnc([C@@H]2C[C@H]3CN(C(=O)c4c(C)noc4C)C[C@H]3O2)[nH]1,12.7
21,O=c1c(NCc2ccccn2)c(NCC(O)CN2CCOCC2)c1=O (stereo not drawn),50.8
22,CN(C)CCNC(=O)c1ccc(S(=O)(=O)N[C@@H]2CCNC2)cc1,87.9

row,SMILES,INHIBITION [%]
1,Cc1ccc(C(=O)N2C[C@H]3CC[C@@H](C2)N(CC2CCC2)C3)s1,-26.4
2,CC(C)NC(=O)[C@@H]1C[C@@H]2CCN(Cc3ccoc3)C[C@H]2O1,53.9
3,CCn1cnnc1CNC(=O)N1CCC(OCc2ccccc2)CC1,23.4
4,N#CCCCS(=O)(=O)N1CCC(CSc2ccccc2)C1 (stereo not drawn),-18.7
5,Cc1ncc2c(n1)CN(C(C(N)=O)c1ccccc1)CC2 (stereo not drawn),-40.4
6,Cc1cccc(CN2CCc3ncnc(C4CC4)c3CC2)n1,-27.4
7,CCC1=N[C@@]2(CC[C@@H]3CN(CC(=O)N(C)C)C[C@@H]32)C(=O)N1CC1CC1,-3.95
8,CCc1ccc2c(c1)C(CCNC(=O)CSC(F)(F)F)C(=O)N2 (stereo not drawn),40.6
9,CCNc1ncc(-c2cc(-c3ccn(C)c3)nc(N)c2C#N)cn1,36
10,Cc1ccccc1CCC1CCCN(Cc2nnc(-c3ccco3)o2)C1 (stereo not drawn),35.6
11,CC(C)[C@H]1COC(=O)N1CC(=O)N1CCN(C(=O)c2ccco2)CC1,7.6
12,CCN(C)S(=O)(=O)N1CCC(C(O)c2ccc(Cl)cc2)CC1 (stereo not drawn),50.1
13,Cn1cccc1C(=O)N1CCC2(CC1)CN(c1ccsc1)C(=O)CO2,71.9
14,Cc1ccc(C)c(-n2cc(CN3CC[C@@H](O)C3)c(-c3ccccc3)n2)c1,39.9
15,CS(=O)(=O)N1CC(=O)N(CCCc2ccccc2)CC(O)C1 (stereo not drawn),42.7
16,O=C1OCCN1CC(=O)N1C[C@@H]2CC[C@H]1CN(C(=O)c1cccnc1)C2,29.6
17,CCC(C)Nc1ccc2c(c1)C1(CCOCC1)C(=O)N2c1ccccc1 (stereo not drawn),10.5
18,Cc1cc(CCC(N)=O)cc(C2CCCN2Cc2ccnn2C)n1 (stereo not drawn),-2.11
19,O=C(c1ccncc1)N1CCCC(c2ncncc2-c2ccncc2)C1 (stereo not drawn),12.3
20,NC(=O)c1cnc(-c2ccccc2)nc1CCNC(=O)CN1CCCC1,12.8
21,CN1CC2(CCCN(c3cc(N4CCCCC4)ncn3)C2)OC1=O (stereo not drawn),60.1
22,Cc1cnn(C2CN(Cc3ccc4c(c3)OCCO4)C2)c1,57.5

row,SMILES,INHIBITION [%]
1,COc1ccc(CN2CCC3(CC2)CCN(CC2CC2)C3=O)cc1,52.4
2,CCCNC(=O)CCNc1cncc(-n2nc(C)cc2C)n1,-2.03
3,CCN1C[C@@H]2[C@@H](OC)CCN(C(=O)c3cc(C)nn3CC)[C@@H]2C1,84.1
4,COc1c(CNC2CCc3ccccc32)c(C)nn1C (stereo not drawn),-63.3
5,COCC(=O)N1CCCC(c2nc(N(C)C)ncc2-c2ccccc2)C1 (stereo not drawn),42.5
6,CNC(=O)CN1CCOCC12CCN(CCc1ccccc1)CC2,38.1
7,O=c1[nH]c2ccccc2c2c1CCO2,30.7
8,OCCN1CCC(F)(F)C2(CCN(c3cnccn3)C2)C1 (stereo not drawn),16.6
9,Fc1cccc(-n2nc(C3CC3)nc2CCn2cnnn2)c1,24.8
10,COCC1COCCC12CCN(C(=O)COc1ccccc1C)CC2 (stereo not drawn),0.542
11,CCc1nnc(C(C)N2CCc3cncnc3C2)o1 (stereo not drawn),2.43
12,Cc1nc(C)c(C)c(N2CCC(NCCOc3ccccc3)CC2)n1,77.8
13,CCc1nnc2n1CC(CNc1cnc3ccccc3n1)CC2 (stereo not drawn),27.6
14,CC(C)(C)CC(=O)N1CCC(c2nn(CCN)c3nccnc23)C1 (stereo not drawn),-3.31
15,Cc1cccc2c1ccn2CC(=O)O,35
16,Cc1cccc(CO[C@@H]2CC[C@H]3[C@H]2OCCN3Cc2cc(C)on2)n1,-46.8
17,CN(Cc1ccco1)C1CCC12CCN(C(=O)c1ccnnc1)CC2 (stereo not drawn),-39.3
18,CN(Cc1nnc2n1CCC2)C(=O)Cc1ccc2c(c1)CCC2,19.2
19,COCCn1ccc2c(cnc3nc(SC)nn32)c1=O,38.4
20,Cc1csc(CN2CC[C@H]3O[C@H](C(=O)Nc4cccnc4)CC[C@H]32)n1,81.5
21,CCc1ccc(CN2CCCCC2c2n[nH]cc2-c2cc(C)no2)cc1 (stereo not drawn),66.6
22,CN(C)c1ccc(C(=O)NCC2(O)CCOCC2)cc1,-3.95

row,SMILES,INHIBITION [%]
1,N#Cc1ccc(NCc2cccc(OCC3CCCO3)c2)nc1 (stereo not drawn),53.8
2,COC(=O)c1cc2c(OC)c(OC)c(OC)cc2[nH]1,32.2
3,CC(CCc1ccccc1F)C(=O)NS(=O)(=O)CC1CC1 (stereo not drawn),10.6
4,CN1CCN(C)C(CNc2c(C#N)cnc3ccc(Cl)cc23)C1 (stereo not drawn),7.18
5,COc1nc2c(cc1C(=O)NCc1nc(CSC)no1)CCC2,43.1
6,CN(CCCNC(=O)C1CCc2cn[nH]c2C1)c1ccc(F)cc1 (stereo not drawn),31.2
7,O=C(NCCc1ccccn1)[C@@]12CCO[C@@H]1CCN(c1ncccn1)C2,34.6
8,O=C(c1cnc(O)cn1)N1CCCC1c1nc2cc(F)ccc2[nH]1 (stereo not drawn),17.5
9,CC(CCN1CCC(n2cc(CCO)nn2)CC1)c1ccccc1 (stereo not drawn),24.9
10,CCc1nc(C2CCCN(C(=O)c3ccc(F)cc3)C2)no1 (stereo not drawn),27.4
11,Cc1nc(N2CCN(C)CC2)ncc1C(=O)N1CCCCC1,36.6
12,Cc1ncsc1-c1nnc(C2CCN(Cc3ccccc3)CC2)o1,27.8
13,O=C1N(c2ccsc2)CCC12CCCN(CC1CC1)C2 (stereo not drawn),57.9
14,CCSCc1ccc(C(=O)N2CCCN(CC)CC2)cc1,47
15,N#Cc1cccc(NS(=O)(=O)c2ccc(C(=O)O)cc2F)c1,45.7
16,COCCNS(=O)(=O)c1cccc(CSC)c1,20.2
17,Cc1ccc(-c2nc(CC(=O)N3CCN(c4cnccn4)CC3)cs2)o1,-11.4
18,c1ccc(-c2nc3c(c(NCCCn4cncn4)n2)CCNCC3)nc1,57.3
19,COc1c(C)cnc(CN2CCCC(Cn3nc(C)nc3C)C2)c1C (stereo not drawn),-1.14
20,COc1cccc(CC2CN(C3CCC3)CCO2)c1 (stereo not drawn),25.8
